A short description of test [1]: Viability qHTS for spleen associated tyrosine kinase inhibitor (SYKi) drug resistant MV4-11 cells (AID 1963824). Note: nearly all actives have a fitted effect of over 35% in size. Note: potency is the fitted concentration of half-maximal effect. Put shortly:
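CellTiter-Glo luminescence, read 10 min after reagent addition, reports viability after a 72 hr compound exposure. Cells are an MV4-11 line made resistant to SYK inhibition, seeded at 500 per well onto compound-containing plates.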
For orientation: Quantitative high-throughput screening tests each substance at several concentrations.

The nature of test [2]: Cellular viability qHTS for adrenocortical cancer (ACC) cell line NCI-H295R (AID 1963990). Note: nearly all actives have a fitted effect of over 60% in size. Note: potency is the fitted concentration of half-maximal effect. In a few lines:
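CellTiter-Glo ATP luminescence, read 48 h after compound addition, measured viability of NCI-H295R adrenocortical cells grown serum-free with ITS. Final concentrations spanned up to 46 uM. Data normalized to DMSO and doxorubicin, fitted for IC50 and maximal response.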

A short description of test [3]: Quantitative highthroughput screen to assess conditional lethalithy of NOMO1 cells grown in RPMI1640 with untreated serum (RPMI+s) (AID 1963876). Note: nearly all actives have a fitted effect of over 35% in size. Note: potency is the fitted concentration of half-maximal effect. Put shortly:
(§1)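 Each medium arm—HPLM with 10% dialyzed FBS, or RPMI1640 with 5 mM glucose and 10% untreated or dialyzed FBS—was screened against an 11-point, 3-fold compound titration for 48 h at 37 °C, with CellTiter-Glo luminescence as endpoint.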

Test [4] can be described thus: Quantitative highthroughput screen to assess conditional lethalithy of NOMO1 cells grown in RPMI1640 with dialyzed fetal bovine serum (RPMI+ds) (AID 1963877). For Viability: series mostly up to about 46 µM. Note: nearly all actives have a fitted effect of over 30% in size. Note: potency is the fitted concentration of half-maximal effect. In a few lines:
as §1

A short description of test [5]: Quantitative highthroughput screen to assess conditional lethalithy of NOMO1 cells grown in Human Plasma-Like Medium with dialyzed fetal bovine serum (HPLM+ds) (AID 1963878). Note: nearly all actives have a fitted effect of over 35% in size. Note: potency is the fitted concentration of half-maximal effect. In a few lines:
as §1

The nature of test [6]: Quantitative highthroughput screen to assess conditional lethalithy of P12 Ichikawa cells grown in Human Plasma-Like Medium with dialyzed fetal bovine serum (HPLM+ds) (AID 1963879). For Viability: series mostly up to about 46 µM. Note: nearly all actives have a fitted effect of over 35% in size. Note: potency is the fitted concentration of half-maximal effect. As to conditions: Potency: viability. Put shortly:
as §1

The nature of test [7]: Quantitative highthroughput screen to assess conditional lethalithy of P12 Ichikawa cells grown in RPMI1640 with dialyzed fetal bovine serum (RPMI+ds) (AID 1963880). Note: nearly all actives have a fitted effect of over 35% in size. Note: potency is the fitted concentration of half-maximal effect. The settings on record: Potency: P12-Ichikawa viability. Put shortly:
as §1

A short description of test [8]: Quantitative highthroughput screen to assess conditional lethalithy of P12 Ichikawa cells grown in RPMI1640 with untreated serum (RPMI+s) (AID 1963881). For Viability: series mostly up to about 46 µM. Note: nearly all actives have a fitted effect of over 35% in size. Note: potency is the fitted concentration of half-maximal effect. The settings on record: Potency: viability. Put shortly: as §1
The nature of test [9]: Quantitative highthroughput screen to assess conditional lethalithy of SEM cells grown in Human Plasma-Like Medium with dialyzed fetal bovine serum (HPLM+ds) (AID 1963882). For Viability: series mostly up to about 46 µM. Note: nearly all actives have a fitted effect of over 35% in size. Note: potency is the fitted concentration of half-maximal effect. Put shortly:
as §1

Test [10] in a line: Quantitative highthroughput screen to assess conditional lethalithy of SEM cells grown in RPMI1640 with unreated serum (RPMI+s) (AID 1963883). Note: nearly all actives have a fitted effect of over 35% in size. Put shortly: as §1

SMILES strings stand for the structures. Results filed as inconclusive are left out. Active and inactive are the calls of the source. Calls come from the whole dose curve; as a rule, active = well fitted curve in the direction sought with a large enough effect; inconclusive = small, poorly fitted or top-dose-only effect, or another doubt; inactive = no such curve, though single readings can be large; an effect the other way counts as inactive or inconclusive.

Consider `CCOCc1nc2c(N)nc3ccccc3c2n1CC(C)(C)O`, for which the Potency in [1] was 18.6 µM (active). In addition, the Potency result in test [2] is “inactive”.
For the compound `CCN(C)S(=O)(=O)Nc1ccc(F)c(C(=O)c2c[nH]c3ncc(-c4cnc(C5CC5)nc4)cc23)c1F`, the Potency was 4.68 µM (active) in [1] and 28.2 µM (active) in [2].
On the same counts, the results for `CN1CCN(CCC(=O)N2c3ccccc3Sc3ccc(C(F)(F)F)cc32)CC1` are 23.7 µM (active) and 23.1 µM (active).
The corresponding values for `COc1cc2c(cc1OC)CN(C(=O)[C@H](C)N[C@@H](CCc1ccccc1)C(=O)O)[C@H](C(=O)O)C2` are “inactive” and “inactive”.
Regarding `O=C(/C=C/c1ccccc1)NCCO`, the Potency result in test [1] is “inactive”. For the same compound, the Potency in test [2] is 14.6 µM (active).
As to `CN(C)CCOC1=Cc2ccccc2Sc2ccc(Cl)cc21`, the Potency in test [1] was 15 µM (active); in test [2], 20.6 µM (active).
On to `CS(=O)(=O)Nc1cc2occ(NC=O)c(=O)c2cc1Oc1ccccc1`, for which the Potency result in [1] and in test [2] was “inactive” each time.
Consider `CCCOc1ccc(CCc2nc3cc(-c4c(C)noc4C)ccc3n2CCN2CCOCC2)cc1`, for which the results for the Potency in [1] and in [2] were 5.25 µM (active) and 22.4 µM (active), respectively.
`COc1ccc2cc(C=O)ccc2c1`: the Potency result in test [1] and in [2] was “inactive” each time.
On to `Fc1ccc2[nH]ccc2c1-c1nc(N2CCOCC2)c2sc(CN3CCN(CC4CC4)CC3)cc2n1`, for which the Potency was 5.9 µM (active) in test [1] and 31.6 µM (active) in test [2].
As to `CCOC(=O)[C@H](CCc1ccccc1)N[C@@H](C)C(=O)N1Cc2ccccc2C[C@H]1C(=O)O`, the results for the Potency in test [1] and in test [2] were 5.96 µM (active) and 16.4 µM (active), respectively.
For the compound `Nc1cccc2c(N)cccc12`, the Potency in test [1] is 0.545 µM (active); in test [2], 39.8 µM (active).
Consider `S=c1[nH]c2ccccc2s1`, for which the Potency in test [1] is 0.545 µM (active). In [2], the Potency result was “inactive”.
Turning to `COc1cc2ncnc(Nc3cccc(Cl)c3F)c2cc1OC(=O)N1CCN(C)C[C@H]1C`, in test [1], the Potency was 7.31 µM (active). Besides, in test [2], the Potency entry is “inactive”.
On to `CN(C(=O)CN(CCO)CC(=O)N(C)C(C)(C)Cc1ccccc1)C(C)(C)Cc1ccccc1`, for which the Potency is 9.44 µM (active) in test [1] and 23.1 µM (active) in test [2].
Turning to `CC[C@H](NC(=O)[C@H](C)NC)C(=O)N1C[C@@H](O)C[C@H]1Cc1c(-c2[nH]c3cc(F)ccc3c2C[C@@H]2C[C@H](O)CN2C(=O)[C@H](CC)NC(=O)[C@H](C)NC)[nH]c2cc(F)ccc12`, the Potency in test [1] was 0.0074 µM (active). Further, in test [2], the Potency result is “inactive”.
On to `COCC(=O)O[C@]1(CCN(C)CCCc2nc3ccccc3[nH]2)CCc2cc(F)ccc2[C@@H]1C(C)C`, for which the Potency in [1] was 13.3 µM (active); in test [2], 16.4 µM (active).
On the same counts, the results for `CC[N+]1(CC)CCC(=C(c2ccccc2)c2ccccc2)C1C` (stereo not drawn) are 8.2 µM (active) and “inactive”.
As for `CC(C)[C@](O)(c1ccc2cc(OC(F)F)c(OC(F)F)cc2c1)c1cn[nH]n1`, the figures for the Potency in test [1] and in test [2] were 14.8 µM (active) and 25.1 µM (active), respectively.
Regarding `O=c1cc(-c2ccccc2)oc2ccccc12`, the Potency in [1] was 21.5 µM (active). The Potency entry in test [2] is “inactive”.
As to `O=C(O)c1ccccc1Nc1cccc(C(F)(F)F)c1`, the Potency result in test [1] and in [2] was “inactive” throughout.
In the case of `COCCN1CCN(Cc2ccc(-c3n[nH]c4c3C(=O)c3c(NC(=O)NN5CCOCC5)cccc3-4)cc2)CC1`, the Potency in test [1] was 0.0209 µM (active); in test [2], 0.891 µM (active).
As to `CN(Cc1ccccc1)C(=O)c1ccc(S(=O)(=O)Nc2ccccc2)cc1`, in test [1], the Potency is 14.8 µM (active). Moreover, the Potency result in [2] was “inactive”.
The corresponding values for `Cc1cc(OCc2nnc(SC3CCCC3)n2-c2cccnc2)ccc1-c1ccc(S(C)(=O)=O)cc1` are 0.116 µM (active) and “inactive”.
Take `CNC(=O)[C@@H](NC(=O)[C@H](CC(C)C)[C@H](O)C(=O)NO)C(C)(C)C`: the Potency in test [1] was 10.5 µM (active). Moreover, the Potency result in test [2] is “inactive”.
For the compound `O=C(N/N=C/c1ccc([N+](=O)[O-])o1)c1ccc(O)cc1`, the Potency in test [1] is 16.8 µM (active); in [2] it was 7.31 µM (active).
Turning to `OCC(O)C(O)C(O)CO` (stereo not drawn), the Potency result in test [3], in test [4], in [5], in test [6], in test [7] and in test [8] was “inactive” each time.
With `CN(C)CCc1c[nH]c2ccc(Cn3cncn3)cc12`, the Potency in test [3] was 1.05 µM (active); in [4], 1.18 µM (active); in test [5], 0.833 µM (active); in [6], 1.18 µM (active); in test [7], 0.935 µM (active); in test [8] it was 1.18 µM (active). Besides, in test [9], the Potency is 0.372 µM (active).
`CCC(=C(CC)c1ccc(O)cc1)c1ccc(O)cc1`: the Potency result in [3], in test [4], in test [5], in [6], in test [7] and in test [8] was “inactive” throughout. The Potency result in test [9] and in test [10] was “inactive” each time.

Source of the values: PubChem BioAssay (NCATS).
